According to PubChem BioAssay (NCATS):
Where “and” joins values, the source holds several entries; their conditions need not be identical. Equal entries are not always repeated. Results filed as inconclusive are left out. Calls of active or inactive are those of the source. Calls follow the shape of the full dose curve.

Experiment: Cytotoxicity counterscreen for inhibitors of SARS-CoV-2 cell entry (AID 1645845); also: nearly all actives have a fitted effect of over 50% in size; as to activity change, negative = cytotoxicity: % is scaled to controls: 0 for no effect and ±100 for the full control effect
Conditions: cell viability (SARS-CoV-2 entry assay cells); series mostly up to 57.1 µM; activity change, negative = cytotoxicity: at the top concentration
Method in brief: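 ATP-content luminescence (ATPLite 1step, 15 min RT) read after 48 h compound exposure of Expi293F cells stably expressing human ACE2; normalized to cells-only wells and media-only wells.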

Row | Structure (SMILES) | outcome | activity change, negative = cytotoxicity | Potency
1 | CC1(C)C2CC[C@]3(C)C(C(=O)C=C4[C@@H]5C[C@@](C)(C(=O)O)CC[C@]5(C)CC[C@]43C)[C@@]2(C)CC[C@@H]1O (stereo not given in full) | inactive |  | 
2 | Cn1cc(OCC(O)CNC(C)(C)C)c2ccccc2c1=O (stereo not given) |  | -18.2% (inactive) | 
3 | CCC(=C(CC)c1ccc(OP(=O)(O)O)cc1)c1ccc(OP(=O)(O)O)cc1 |  | 1.12% [at 0.702 µM] (inactive) | 
4 | CC1(C)S[C@H]2[C@H](NC(=O)[C@@H](N)c3ccc(O)cc3)C(=O)N2[C@H]1C(=O)O |  |  | inactive
5 | CCN1CCN(C(=O)N[C@@H](C(=O)N[C@]2(OC)C(=O)N3C(C(=O)O)=C(CSc4nnnn4C)CS[C@@H]32)[C@H](C)O)C(=O)C1=O | inactive |  | 
6 | Cc1onc(-c2c(F)cccc2Cl)c1C(=O)N[C@@H]1C(=O)N2[C@@H]1SC(C)(C)[C@H]2C(=O)O | inactive |  | 
7 | OCC1OC(c2ccc(Cl)c(Cc3ccc(OC4CCOC4)cc3)c2)C(O)C(O)C1O (stereo not given) |  | 2.53% (inactive) | 
8 | CC(=O)OCC1=C(C(=O)O)N2C(=O)[C@@H](NC(=O)CC#N)[C@H]2SC1 | inactive |  | 
9 | CC(OC(=O)OC1CCCCC1)OC(=O)C1=C(CSc2nnnn2CCN(C)C)CS[C@@H]2[C@H](NC(=O)Cc3csc(N)n3)C(=O)N12 (stereo not given in full) | inactive |  | 
10 | [2H]N[C@@H](Cc1ccccc1)C(=O)N1CCC[C@H]1C(=O)N[C@@H](CCCNC(=N)N)C(=O)N1CCC[C@H]1C(=O)NCC(=O)NCC(=O)NCC(=O)NCC(=O)N[C@@H](CC(N)=O)C(=O)NCC(=O)N[C@@H](CC(=O)O)C(=O)N[C@@H](Cc1ccccc1)C(=O)N[C@@H](CCC(=O)O)C(=O)N[C@@H](CCC(=O)O)C(=O)N[C@H](C(=O)N1CCC[C@H]1C(=O)N[C@@H](CCC(=O)O)C(=O)N[C@@H](CCC(=O)O)C(=O)N[C@@H](Cc1ccc(O)cc1)C(=O)N[C@@H](CC(C)C)C(=O)O)[C@@H](C)CC |  | 2.97% [at 11.3 µM] (inactive) | 
11 | CN=C(NC)NCc1ccccc1 | inactive |  | 
12 | Cc1cc(Nc2ncc(Cl)c(Nc3ccccc3S(=O)(=O)C(C)C)n2)c(OC(C)C)cc1C1CCNCC1 |  |  | inactive
13 | CN(CCCCCCN(C)C(=O)Oc1ccc[n+](C)c1)C(=O)Oc1ccc[n+](C)c1 | inactive |  | 
14 | CO[C@@H]1[C@@H](O[C@@H]2O[C@H](C)[C@@H](O[C@H]3C[C@@](C)(O)[C@H](O)[C@H](C)O3)[C@H](N(C)C)[C@H]2O)[C@@H](CC=O)C[C@@H](C)[C@@H](O[C@H]2CC[C@H](N(C)C)[C@@H](C)O2)/C=C/C=C/C[C@H](C)OC(=O)C[C@H]1O | inactive |  | 
15 | CO[C@H]1C[C@@H]2CC[C@@H](C)[C@@](O)(O2)C(=O)C(=O)N2CCCC[C@H]2C(=O)O[C@H]([C@H](C)C[C@@H]2CC[C@@H](OCCO)[C@H](OC)C2)CC(=O)[C@H](C)/C=C(/C)[C@@H](O)[C@@H](OC)C(=O)[C@H](C)C[C@H](C)\C=C/C=C\C=C/1C |  | 1.96% [at 27.1 µM] (inactive) | 
16 | C#C[C@]1(O)CCC2C3CCC4=C(CCC(=O)C4)C3CC[C@@]21C (stereo not given in full) | inactive |  | 
17 | CCCCCCCCCCCCCCCCCC(=O)[O][Al] |  | 0.759% [at 5.25 µM] (inactive) | 
18 | CC/C=C\C/C=C\C/C=C\C/C=C\C/C=C\CCCC(=O)O | inactive |  | 
19 | O=S(=O)(O)Oc1ccc(C(c2ccc(OS(=O)(=O)O)cc2)c2ccccn2)cc1 |  | -6.38% (inactive) | 
20 | CO/N=C(\C(=O)N[C@@H]1C(=O)N2C(C(=O)O)=C(CSc3nnnn3C)CS[C@H]12)c1csc(N)n1 | inactive |  | 
21 | CN1CCc2nc(C(=O)N[C@@H]3C[C@@H](C(=O)N(C)C)CC[C@@H]3NC(=O)C(=O)Nc3ccc(Cl)cn3)sc2C1 | inactive |  | 
22 | NCCCC[C@H](NC(=O)[C@@H]1CCCN1C(=O)[C@@H]1CSSC[C@H](N)C(=O)N[C@@H](Cc2ccc(O)cc2)C(=O)N[C@@H](Cc2ccccc2)C(=O)N[C@@H](CCC(N)=O)C(=O)N[C@@H](CC(N)=O)C(=O)N1)C(=O)NCC(N)=O | inactive |  | 
23 | C[C@@H](O)[C@H]1C(=O)N2C(C(=O)O)=C(S[C@@H]3CN[C@H](C(=O)Nc4cccc(C(=O)O)c4)C3)[C@H](C)[C@H]12 | inactive |  | 
24 | CO[C@H]1/C=C\O[C@@]2(C)Oc3c(C)c(O)c4c(O)c(c(/C=N/N5CCN(C6CCCC6)CC5)c(O)c4c3C2=O)NC(=O)/C(C)=C\C=C/[C@H](C)[C@H](O)[C@@H](C)[C@@H](O)[C@@H](C)[C@H](OC(C)=O)[C@@H]1C |  | -24.6% (inactive) | 
25 | O=C(O)[C@@H]1CCCN1 | inactive |  | 
26 | O[C@@H]1[C@@H](O)[C@@H](O)OC[C@@H]1O | inactive [at 171 µM] |  | 
27 | CCCCCCCCCCCCCC(=O)OCC(COP(=O)([O-])OCC[N+](C)(C)C)OC(=O)CCCCCCCCCCCCC (stereo not given) |  | 4.4% (inactive) | 

Experiment: Primary qHTS to identify inhibitors of SARS-CoV-2 cell entry (AID 1645846); also: nearly all actives have a fitted effect of over 45% in size
Conditions: SARS-CoV-2 pseudovirus cell entry assay, luminescence; activity change, negative = inhibition: at 57.1 µM (top of the series) unless noted
Method in brief: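 HEK293-ACE2 (Expi293F, stable hACE2), 1500 cells/well, o/n 37C; cpd 23 nL pin, 1 h; MLV-PP w/ SARS-CoV-2-S (Wuhan-Hu-1, Δ19 C-term); 48 h 37C; Bright-Glo luminescence; normalized vs S-PP and bald PP.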

Row | Structure (SMILES) | activity change, negative = inhibition | outcome
28 | COc1ccc(C(=O)N2CCN(c3ccc4c(c3)CCC(=O)N4)CC2)cc1OC | 3.69% and -19.3% | 
29 | OCC(O)COc1ccc(Cl)cc1 (stereo not given) | -23.5% [at 171 µM] | 
30 | CC(=O)OCC(=O)[C@@]12OC3(CCCC3)O[C@@H]1C[C@H]1[C@@H]3CCC4=CC(=O)C=C[C@]4(C)[C@@]3(F)[C@@H](O)C[C@@]12C |  | inactive
31 | O=S(O)CNc1ccc(S(=O)(=O)c2ccc(NCS(=O)O)cc2)cc1 | 3.29% | 
32 | CN(C(=O)CO)c1c(I)c(C(=O)NCC(O)CO)c(I)c(C(=O)NCC(O)CO)c1I (stereo not given) | -14.3% | 
33 | CC(Oc1ccccc1)C(=O)N[C@@H]1C(=O)N2[C@@H]1SC(C)(C)[C@@H]2C(=O)O (stereo not given in full) | -18.1% | 
34 | CC(=O)NC(C=O)C(O)C(O)[C@H](O)CO (stereo not given in full) | -0.156% | 
35 | CNC(=O)C[C@@H](N)C(=O)N[C@@H](C(=O)N[C@@H]1C(=O)N2[C@@H]1SC(C)(C)[C@@H]2C(=O)O)c1ccc(O)cc1 | -19.8% | 
36 | C[C@@H]1C[C@H]2[C@@H]3C[C@H](F)C4=CC(=O)C=C[C@]4(C)[C@@]3(F)[C@@H](O)C[C@]2(C)[C@@]1(O)C(=O)COC(=O)C(C)(C)C |  | inactive
37 | CN(C)C=Nc1c(I)cc(I)c(CCC(=O)O)c1I | -33.1% | 
38 | Nc1nc(CC(=O)Nc2ccc(CCNC[C@H](O)c3ccccc3)cc2)cs1 | -24.2% | 
39 | CCCCC(CC)COC(=O)c1ccc(Nc2nc(Nc3ccc(C(=O)OCC(CC)CCCC)cc3)nc(Nc3ccc(C(=O)OCC(CC)CCCC)cc3)n2)cc1 (stereo not given) | -28% | 
40 | CCCCC[C@H](O)/C=C/[C@@H]1[C@@H](C/C=C/CCCC(=O)O)[C@@H](O)C[C@H]1O | -6.41% | 
41 | CC1(C)C2CC[C@]3(C)C(C(=O)C=C4[C@@H]5C[C@@](C)(C(=O)O)CC[C@]5(C)CC[C@]43C)[C@@]2(C)CC[C@@H]1O (stereo not given in full) | -28.8% | 
42 | Cn1cc(OCC(O)CNC(C)(C)C)c2ccccc2c1=O (stereo not given) | -17.6% | 
43 | CCC(=C(CC)c1ccc(OP(=O)(O)O)cc1)c1ccc(OP(=O)(O)O)cc1 | -22.1% [at 0.702 µM] | 
44 | CC1(C)S[C@H]2[C@H](NC(=O)[C@@H](N)c3ccc(O)cc3)C(=O)N2[C@H]1C(=O)O | -1.08% and -18.3% | 

Row | Structure (SMILES) | activity change, negative = inhibition | outcome
45 | CCN1CCN(C(=O)N[C@@H](C(=O)N[C@]2(OC)C(=O)N3C(C(=O)O)=C(CSc4nnnn4C)CS[C@@H]32)[C@H](C)O)C(=O)C1=O | -16.3% | 
46 | Cc1onc(-c2c(F)cccc2Cl)c1C(=O)N[C@@H]1C(=O)N2[C@@H]1SC(C)(C)[C@H]2C(=O)O | -29.1% | 
47 | OCC1OC(c2ccc(Cl)c(Cc3ccc(OC4CCOC4)cc3)c2)C(O)C(O)C1O (stereo not given) | -20.7% | 
48 | CC(=O)OCC1=C(C(=O)O)N2C(=O)[C@@H](NC(=O)CC#N)[C@H]2SC1 |  | inactive
49 | CC(OC(=O)OC1CCCCC1)OC(=O)C1=C(CSc2nnnn2CCN(C)C)CS[C@@H]2[C@H](NC(=O)Cc3csc(N)n3)C(=O)N12 (stereo not given in full) | -37% | 
50 | [2H]N[C@@H](Cc1ccccc1)C(=O)N1CCC[C@H]1C(=O)N[C@@H](CCCNC(=N)N)C(=O)N1CCC[C@H]1C(=O)NCC(=O)NCC(=O)NCC(=O)NCC(=O)N[C@@H](CC(N)=O)C(=O)NCC(=O)N[C@@H](CC(=O)O)C(=O)N[C@@H](Cc1ccccc1)C(=O)N[C@@H](CCC(=O)O)C(=O)N[C@@H](CCC(=O)O)C(=O)N[C@H](C(=O)N1CCC[C@H]1C(=O)N[C@@H](CCC(=O)O)C(=O)N[C@@H](CCC(=O)O)C(=O)N[C@@H](Cc1ccc(O)cc1)C(=O)N[C@@H](CC(C)C)C(=O)O)[C@@H](C)CC | -18.8% [at 11.3 µM] | 
51 | CN=C(NC)NCc1ccccc1 | -12.2% | 
52 | Cc1cc(Nc2ncc(Cl)c(Nc3ccccc3S(=O)(=O)C(C)C)n2)c(OC(C)C)cc1C1CCNCC1 | -32% | 
53 | CN(CCCCCCN(C)C(=O)Oc1ccc[n+](C)c1)C(=O)Oc1ccc[n+](C)c1 | -28.5% | 
54 | CO[C@@H]1[C@@H](O[C@@H]2O[C@H](C)[C@@H](O[C@H]3C[C@@](C)(O)[C@H](O)[C@H](C)O3)[C@H](N(C)C)[C@H]2O)[C@@H](CC=O)C[C@@H](C)[C@@H](O[C@H]2CC[C@H](N(C)C)[C@@H](C)O2)/C=C/C=C/C[C@H](C)OC(=O)C[C@H]1O | -34.9% | 
55 | CO[C@H]1C[C@@H]2CC[C@@H](C)[C@@](O)(O2)C(=O)C(=O)N2CCCC[C@H]2C(=O)O[C@H]([C@H](C)C[C@@H]2CC[C@@H](OCCO)[C@H](OC)C2)CC(=O)[C@H](C)/C=C(/C)[C@@H](O)[C@@H](OC)C(=O)[C@H](C)C[C@H](C)\C=C/C=C\C=C/1C | -11.8% [at 27.1 µM] | 
56 | C#C[C@]1(O)CCC2C3CCC4=C(CCC(=O)C4)C3CC[C@@]21C (stereo not given in full) | -12.9% | 
57 | CCCCCCCCCCCCCCCCCC(=O)[O][Al] |  | inactive [at 5.25 µM]
58 | CC/C=C\C/C=C\C/C=C\C/C=C\C/C=C\CCCC(=O)O | -29% | 
59 | O=S(=O)(O)Oc1ccc(C(c2ccc(OS(=O)(=O)O)cc2)c2ccccn2)cc1 |  | inactive
60 | CO/N=C(\C(=O)N[C@@H]1C(=O)N2C(C(=O)O)=C(CSc3nnnn3C)CS[C@H]12)c1csc(N)n1 | -27.5% | 
